In PubChem BioAssay AID2315 (National Center for Advancing Translational Sciences (NCATS), 2010):
The whole screen tested about 290,000 compounds, of which about 27,000 (9.3%) were called active. The entries come from a sample that favours actives as a whole. Unmarked numbers belong to inactive results. Rule as the data show it: active = inhibition mostly above about 28% (no sharp cut-off); inactive = mostly below about 43%.

Test: A qHTS for Small Molecule Inhibitors of Shiga Toxin; also: 0% is about no effect
Details: Vero cells, Shiga toxin protein synthesis inhibition reporter; at 38.7 µM, hits give high values
Compound COc1ccc2oc(=O)c(C(=O)N3CCCc4ccccc43)cc2c1 has an inhibition of -5.55%.
With CCOCCCNC(=O)c1cc2c(=O)n3ccccc3nc2s1 the inhibition was 74.5% (active).
For CCN(CC)CCN1C(=O)C(=O)/C(=C(/O)c2cnn(-c3ccccc3)c2C)C1c1cccs1 (stereo not given), the inhibition was 79.5% (active).
Work on CC(=O)c1ccc(N2CCN(CC(O)c3ccccc3)CC2)cc1 (stereo not given) yielded an inhibition of 26.5%.
Work on COc1ccc(NC(=O)c2cnc(NS(=O)(=O)c3ccccc3)nc2)cc1 yielded an inhibition of -13.6%.
With CCOC(=O)c1cnc2ccc(F)cc2c1Nc1ccc2c(c1)OCCO2 the inhibition was 35% (active).
Cc1onc(-c2ccccc2Cl)c1C(=O)NCCn1ccc2ccccc21 gave an inhibition of -2.64%.
For CCc1cc2c(=O)c(-c3ccon3)c(N)oc2cc1OC, the inhibition was 82.2% (active).
CC(Cc1cccs1)NCc1ccc(Cl)cc1 (stereo not given) showed an inhibition of -11.1%.
For COC(=O)c1c(NC(C)=O)sc(C(=O)Nc2ccccc2OC)c1C, the inhibition was -23.1%.
O=C(c1ccncc1)N1CCN(c2ccc3ccccc3n2)CC1 gave an inhibition of -6.23%.
Compound CC(=O)c1cc(CN2CCC(n3nccc3NC(=O)c3ccccc3Cl)CC2)cs1 has an inhibition of -20.5%.
With CCNC(=O)CSc1nc(-c2ccccc2)cs1 the inhibition was 74.3% (active).
Work on O=C(NCCCNc1ccc([N+](=O)[O-])cc1Cl)c1ccccc1F yielded an inhibition of -2.91%.
For Cc1cccc(N(C(=O)Cc2cccs2)C(C(=O)NCc2ccco2)c2ccncc2)c1 (stereo not given), the inhibition was 2.84%.
CCc1ccc(NC(=O)N[C@H](C(=O)O)C(C)CC)cc1 (stereo not given in full) gave an inhibition of -3.77%.
Compound Cc1cc(O)cc(O)c1C(=O)Cc1cnn(-c2ccccc2)c1 has an inhibition of 52.3%.
For CCCCCCN=C(CC)c1c(O)n(CCCC)c(=O)[nH]c1=O, the inhibition was -8.53%.
Compound O=C(NC1CCC(O)CC1)c1ccccc1OCc1ccc(F)cc1 (stereo not given) has an inhibition of -2.79%.
For O=C(NCC1CCCO1)c1cc2c([nH]c3ccccc32)c(-c2ccc(F)cc2)n1 (stereo not given), the inhibition was -7.75%.
Compound CCc1cccc(CC)c1NC(=S)Nc1ccc2cn[nH]c2c1 has an inhibition of -6.34%.
With COc1ccc(-c2cc(C(=O)N(C)Cc3ccccc3)c3ccccc3n2)cc1 the inhibition was -2.41%.
In the case of CNS(=O)(=O)c1cccc(C(=O)NC2CCCc3ccccc32)c1 (stereo not given), the inhibition was 2.04%.
For CC(=O)Nc1cccc([N+](=O)[O-])c1, the inhibition was 17.7%.
For Cc1nnc(NC(=O)C(c2ccccc2)c2ccccc2)s1, the inhibition was -9.41%.
For C=CCN(C(=O)Nc1ccc2oc(C)nc2c1)c1ccccc1, the inhibition was 117% (active).
Work on O=c1onc(-c2c(F)cccc2F)n1-c1ccccc1Cl yielded an inhibition of -3.28%.
In the case of Cc1ccc(C2=Nc3c(ccc4ccccc34)C(c3ccncc3)=NN2)cc1, the inhibition was 5.77%.
CCN(Cc1ccccc1)C(=O)CCS(=O)(=O)c1ccc2c(c1)oc(=O)n2C showed an inhibition of 0.994%.
C=CCn1c(=O)c(C(=O)NCc2ccc3c(c2)OCO3)c(O)c2ccccc21 gave an inhibition of -10.5%.
COc1ccc(N2CCN(C(=O)CSc3nnc4ncccn34)CC2)cc1 gave an inhibition of -8.3%.
Work on CC(OC(=O)CN1C(=O)COc2ccccc21)C(=O)NCc1ccc(F)cc1 (stereo not given) yielded an inhibition of -12.1%.
With Cc1nc2ccc(N3CCN(C)CC3)cc2nc1C the inhibition was 41.4% (active).
In the case of CC1CCC(NS(=O)(=O)c2ccc3c(c2)CC(=O)N3)CC1 (stereo not given), the inhibition was -4.99%.
CC(C)[C@H](NC(=O)N1CC(=O)Nc2ccccc21)C(=O)N[C@@H](Cc1c[nH]c2ccccc12)C(=O)O gave an inhibition of -8.09%.
O=C(NCCCc1ccccc1)C(=O)c1c[nH]c2ccccc12 showed an inhibition of 34.9%.
O=C(c1cccc([N+](=O)[O-])c1)N1CCN(Cc2ccccc2)CC1 showed an inhibition of -0.104%.
Cc1ccc(C)c(-n2cc(CN3CCN(C(=O)c4ncn[nH]4)CC3)c(-c3ccccc3)n2)c1 showed an inhibition of 8.93%.
Work on Cc1cc(C(F)F)n2nc(C(=O)Nc3ccc(S(=O)(=O)NC45CC6CC(CC(C6)C4)C5)cc3)nc2n1 yielded an inhibition of -15.3%.
In the case of CC(C)CNS(=O)(=O)c1ccc(C(=O)Nc2ccc3c(c2)OCO3)cc1, the inhibition was -14.7%.
Compound O=C(OCC#CCSc1nnc(-c2ccncc2)o1)c1sc2ccccc2c1Cl has an inhibition of -13.4%.
With O=C1c2ccccc2C(=O)N1CCOc1ccc(F)cc1 the inhibition was 90.8% (active).
Work on O=C(Cc1ccccc1)Nc1ccc(C(=O)Nc2ccccc2C(=O)O)cc1 yielded an inhibition of -19.6%.
With Cc1c(C(=O)N(C)CCc2cnn(C)c2)oc2c(F)cccc12 the inhibition was 2.81%.
Cc1ccc(C)c(NC(CC(=O)c2ccccc2)C(=O)OCC(=O)c2cccs2)c1 (stereo not given) showed an inhibition of -2.14%.
In the case of CCOCCCNc1c(CC)c(C)c(C#N)c2nc3ccccc3n12, the inhibition was -5.72%.
For Cc1cc(=O)[nH]c(N/N=C/c2ccc3c(c2)OCCO3)n1, the inhibition was 44.5% (active).
Work on O=C(O)CC(CC(=O)N1CCOCC1)c1ccccc1 (stereo not given) yielded an inhibition of -6.69%.
Compound COc1ccc2c(c1)N(C)/C(=C1/SC(=S)N(NC(C)=O)C1=O)S2 has an inhibition of 7.78%.
Work on O=C(NCCN1CCOCC1)c1ccc2c(c1)N(Cc1ccc(Cl)cc1)CCS2 yielded an inhibition of -14%.
Cc1cc(Br)ccc1NC(=S)NC1CCCC1 gave an inhibition of 35.4%.
With COC(=O)c1cc(C(=O)NC(C)C2CC3CCC2C3)cc([N+](=O)[O-])c1 (stereo not given) the inhibition was -13%.
In the case of COc1ccc(Cl)cc1-n1c(=S)sc2c(=O)n(-c3ccc(F)cc3)c(SCC(=O)O)nc21, the inhibition was 19.4%.
Work on CC1(C)Cc2ccccc2-c2[nH]c(=S)[nH]c(=O)c21 yielded an inhibition of -5.22%.
With Cc1cc(C)nc(S/C=C/C(=O)c2ccccc2)n1 the inhibition was 159% (active).
For Fc1ccc(/C=N/Nc2nc(-c3cccnc3)nc3ccccc23)cc1, the inhibition was 47.7% (active).
CC(C)CC(CC(C)C)=NNC(=O)c1ccc(CSc2nncn2C)cc1 gave an inhibition of 16%.
Compound CC(C)(C)n1nnnc1C(c1ccccc1F)N1CCN(C(=O)c2ccco2)CC1 (stereo not given) has an inhibition of 2.73%.
O=C1CCC(=O)N(c2ccccc2)N1 gave an inhibition of -5.13%.
In the case of O=C(CCOc1ccccc1)NCc1ccccc1, the inhibition was -3.66%.
